Experimental data from the supplement of paper PMC11732987, “Enantioselective OTUD7B fragment discovery through chemoproteomics screening and high-throughput optimisation” (Communications Chemistry, 2025).

How the values were obtained:
Assay in all cases: log2 ratio of Biotin-Ahx-Ub-VS probe labelling (fragment/DMSO); higher = less target engagement (more negative = stronger competition), active = hit call of the paper (q ≤ 0.05, log2 ratio ≤ -1)
Conditions in all cases: compound concentration: 200 uM; treatment time: 3 h
[1] = molecular target: T1, USP42 (UniProt Q9H9J4)
T1 sequence (whole entry): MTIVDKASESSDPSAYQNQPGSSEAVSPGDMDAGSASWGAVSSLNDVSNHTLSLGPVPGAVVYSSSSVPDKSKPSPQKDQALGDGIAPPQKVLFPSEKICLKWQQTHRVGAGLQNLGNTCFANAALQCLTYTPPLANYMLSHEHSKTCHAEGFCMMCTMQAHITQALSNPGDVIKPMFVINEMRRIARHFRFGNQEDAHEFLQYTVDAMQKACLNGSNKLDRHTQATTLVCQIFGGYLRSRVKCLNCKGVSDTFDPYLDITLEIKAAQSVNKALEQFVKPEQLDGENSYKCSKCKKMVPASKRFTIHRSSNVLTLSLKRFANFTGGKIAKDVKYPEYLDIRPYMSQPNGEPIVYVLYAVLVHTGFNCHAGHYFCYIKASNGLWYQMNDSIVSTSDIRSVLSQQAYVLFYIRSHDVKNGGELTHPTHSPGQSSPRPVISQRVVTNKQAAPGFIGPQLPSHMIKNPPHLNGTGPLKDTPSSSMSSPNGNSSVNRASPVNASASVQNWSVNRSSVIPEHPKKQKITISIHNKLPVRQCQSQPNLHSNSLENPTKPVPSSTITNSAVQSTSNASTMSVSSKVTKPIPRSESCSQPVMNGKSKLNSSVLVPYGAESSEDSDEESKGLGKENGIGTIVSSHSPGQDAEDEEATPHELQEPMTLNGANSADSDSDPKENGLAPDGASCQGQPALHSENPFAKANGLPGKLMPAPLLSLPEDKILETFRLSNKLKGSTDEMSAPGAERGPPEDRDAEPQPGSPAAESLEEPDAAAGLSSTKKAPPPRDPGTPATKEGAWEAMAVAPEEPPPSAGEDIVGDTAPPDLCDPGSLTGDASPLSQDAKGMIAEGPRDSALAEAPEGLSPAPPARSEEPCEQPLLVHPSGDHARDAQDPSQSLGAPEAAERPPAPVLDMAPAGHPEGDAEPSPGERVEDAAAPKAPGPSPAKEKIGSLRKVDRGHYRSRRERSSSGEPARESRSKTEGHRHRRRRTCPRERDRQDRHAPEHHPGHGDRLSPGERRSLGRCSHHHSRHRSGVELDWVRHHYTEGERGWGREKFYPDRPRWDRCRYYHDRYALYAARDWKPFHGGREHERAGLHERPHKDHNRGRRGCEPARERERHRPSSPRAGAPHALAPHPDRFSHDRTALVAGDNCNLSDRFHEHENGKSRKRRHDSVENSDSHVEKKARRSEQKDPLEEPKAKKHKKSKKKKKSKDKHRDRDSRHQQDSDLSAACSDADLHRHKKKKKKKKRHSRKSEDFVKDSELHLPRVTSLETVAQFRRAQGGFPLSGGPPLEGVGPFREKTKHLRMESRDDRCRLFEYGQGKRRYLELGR
Summary of the method: (§1)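 Global-median-normalised Spectronaut label-free quantities were compared by unpaired t-test, and values are average log2 ratios of fragment over vehicle. Only proteins with ≥2 unique peptides were used. HEK293T lysate (495 µg per sample) was treated in triplicate with fragment at 200 µM or vehicle for 3 h and then with Biotin-Ahx-Ub-VS at 0.5 µM final for 1 h. Labelled DUBs were then NeutrAvidin-enriched, digested with LysC and trypsin, and run by diaPASEF LC-MS/MS.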

[2] = molecular target: USP46 (UniProt P62068)
USP46, sequence (P62068 whole entry): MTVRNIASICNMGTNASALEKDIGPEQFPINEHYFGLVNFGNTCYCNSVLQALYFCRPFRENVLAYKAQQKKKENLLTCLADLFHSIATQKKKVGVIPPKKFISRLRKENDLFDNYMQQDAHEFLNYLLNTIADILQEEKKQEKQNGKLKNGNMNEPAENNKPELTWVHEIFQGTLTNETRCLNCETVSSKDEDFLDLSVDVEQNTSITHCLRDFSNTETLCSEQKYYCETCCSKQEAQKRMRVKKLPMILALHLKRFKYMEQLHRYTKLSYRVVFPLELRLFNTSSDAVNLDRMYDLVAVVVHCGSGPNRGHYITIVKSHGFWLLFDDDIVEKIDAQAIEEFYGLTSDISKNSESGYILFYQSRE
Summary of the method: as §1

[3] = molecular target: T2, USP47 (UniProt Q96K76)
T2 sequence (whole entry): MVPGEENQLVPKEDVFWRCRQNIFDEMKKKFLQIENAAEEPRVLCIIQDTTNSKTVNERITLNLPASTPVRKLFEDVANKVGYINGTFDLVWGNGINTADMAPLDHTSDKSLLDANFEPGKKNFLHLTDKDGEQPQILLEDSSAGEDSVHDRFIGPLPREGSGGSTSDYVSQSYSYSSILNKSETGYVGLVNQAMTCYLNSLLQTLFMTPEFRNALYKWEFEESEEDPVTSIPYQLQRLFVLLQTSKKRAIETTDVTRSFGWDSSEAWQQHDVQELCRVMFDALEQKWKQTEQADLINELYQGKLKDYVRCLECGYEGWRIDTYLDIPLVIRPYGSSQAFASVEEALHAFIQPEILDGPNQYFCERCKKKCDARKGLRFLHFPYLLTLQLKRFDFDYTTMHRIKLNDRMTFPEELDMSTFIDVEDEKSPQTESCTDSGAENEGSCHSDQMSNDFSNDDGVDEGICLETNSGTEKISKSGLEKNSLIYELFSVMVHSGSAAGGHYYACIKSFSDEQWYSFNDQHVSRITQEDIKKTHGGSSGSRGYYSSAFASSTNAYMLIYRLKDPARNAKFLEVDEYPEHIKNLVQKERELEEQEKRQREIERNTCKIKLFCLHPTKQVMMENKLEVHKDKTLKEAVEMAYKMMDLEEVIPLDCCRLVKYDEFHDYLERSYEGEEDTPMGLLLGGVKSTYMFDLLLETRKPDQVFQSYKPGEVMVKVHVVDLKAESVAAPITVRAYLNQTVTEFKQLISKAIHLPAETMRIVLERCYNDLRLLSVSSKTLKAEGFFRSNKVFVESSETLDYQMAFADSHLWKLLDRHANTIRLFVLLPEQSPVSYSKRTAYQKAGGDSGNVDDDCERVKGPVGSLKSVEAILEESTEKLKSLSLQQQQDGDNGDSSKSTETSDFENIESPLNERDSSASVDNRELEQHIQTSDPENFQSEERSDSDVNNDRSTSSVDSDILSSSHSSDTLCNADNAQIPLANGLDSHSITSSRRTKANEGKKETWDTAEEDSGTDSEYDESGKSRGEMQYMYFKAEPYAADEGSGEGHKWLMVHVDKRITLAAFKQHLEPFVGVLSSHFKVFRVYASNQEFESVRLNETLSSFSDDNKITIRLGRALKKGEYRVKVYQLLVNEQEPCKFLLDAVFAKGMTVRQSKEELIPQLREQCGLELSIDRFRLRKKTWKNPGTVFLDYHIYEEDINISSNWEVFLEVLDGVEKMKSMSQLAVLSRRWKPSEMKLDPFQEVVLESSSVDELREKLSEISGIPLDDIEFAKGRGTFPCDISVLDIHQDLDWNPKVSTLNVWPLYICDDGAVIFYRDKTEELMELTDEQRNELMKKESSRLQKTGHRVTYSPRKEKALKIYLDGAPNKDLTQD
Summary of the method: as §1

[4] = molecular target: T3, USP48 (UniProt Q86UV5)
T3 sequence (whole entry): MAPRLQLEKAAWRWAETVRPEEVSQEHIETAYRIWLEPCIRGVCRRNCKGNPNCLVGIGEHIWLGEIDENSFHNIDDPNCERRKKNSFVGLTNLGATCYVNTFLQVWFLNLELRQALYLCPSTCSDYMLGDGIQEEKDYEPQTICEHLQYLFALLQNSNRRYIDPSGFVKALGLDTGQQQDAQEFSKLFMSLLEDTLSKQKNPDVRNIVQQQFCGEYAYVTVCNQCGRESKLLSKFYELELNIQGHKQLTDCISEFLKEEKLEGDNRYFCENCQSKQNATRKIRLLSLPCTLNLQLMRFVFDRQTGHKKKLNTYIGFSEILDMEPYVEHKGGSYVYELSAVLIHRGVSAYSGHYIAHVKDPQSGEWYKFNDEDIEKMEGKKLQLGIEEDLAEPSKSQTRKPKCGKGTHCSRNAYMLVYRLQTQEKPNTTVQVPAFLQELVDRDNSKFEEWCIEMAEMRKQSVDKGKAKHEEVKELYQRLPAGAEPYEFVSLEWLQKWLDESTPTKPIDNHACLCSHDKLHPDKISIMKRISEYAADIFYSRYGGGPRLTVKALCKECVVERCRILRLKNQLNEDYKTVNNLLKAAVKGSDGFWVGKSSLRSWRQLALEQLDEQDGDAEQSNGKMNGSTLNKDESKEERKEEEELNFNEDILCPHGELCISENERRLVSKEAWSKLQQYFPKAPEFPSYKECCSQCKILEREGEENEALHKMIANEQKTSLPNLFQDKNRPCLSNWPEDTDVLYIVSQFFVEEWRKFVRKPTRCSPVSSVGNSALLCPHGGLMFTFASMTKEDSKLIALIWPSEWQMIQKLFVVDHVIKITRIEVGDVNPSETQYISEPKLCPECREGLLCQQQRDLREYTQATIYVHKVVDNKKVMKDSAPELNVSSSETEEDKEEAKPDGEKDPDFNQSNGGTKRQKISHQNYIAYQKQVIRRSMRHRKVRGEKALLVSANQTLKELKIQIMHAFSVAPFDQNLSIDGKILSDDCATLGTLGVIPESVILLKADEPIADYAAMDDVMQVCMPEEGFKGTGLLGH
Summary of the method: as §1

[5] = molecular target: T4, USP5 (UniProt P45974)
T4 sequence (whole entry): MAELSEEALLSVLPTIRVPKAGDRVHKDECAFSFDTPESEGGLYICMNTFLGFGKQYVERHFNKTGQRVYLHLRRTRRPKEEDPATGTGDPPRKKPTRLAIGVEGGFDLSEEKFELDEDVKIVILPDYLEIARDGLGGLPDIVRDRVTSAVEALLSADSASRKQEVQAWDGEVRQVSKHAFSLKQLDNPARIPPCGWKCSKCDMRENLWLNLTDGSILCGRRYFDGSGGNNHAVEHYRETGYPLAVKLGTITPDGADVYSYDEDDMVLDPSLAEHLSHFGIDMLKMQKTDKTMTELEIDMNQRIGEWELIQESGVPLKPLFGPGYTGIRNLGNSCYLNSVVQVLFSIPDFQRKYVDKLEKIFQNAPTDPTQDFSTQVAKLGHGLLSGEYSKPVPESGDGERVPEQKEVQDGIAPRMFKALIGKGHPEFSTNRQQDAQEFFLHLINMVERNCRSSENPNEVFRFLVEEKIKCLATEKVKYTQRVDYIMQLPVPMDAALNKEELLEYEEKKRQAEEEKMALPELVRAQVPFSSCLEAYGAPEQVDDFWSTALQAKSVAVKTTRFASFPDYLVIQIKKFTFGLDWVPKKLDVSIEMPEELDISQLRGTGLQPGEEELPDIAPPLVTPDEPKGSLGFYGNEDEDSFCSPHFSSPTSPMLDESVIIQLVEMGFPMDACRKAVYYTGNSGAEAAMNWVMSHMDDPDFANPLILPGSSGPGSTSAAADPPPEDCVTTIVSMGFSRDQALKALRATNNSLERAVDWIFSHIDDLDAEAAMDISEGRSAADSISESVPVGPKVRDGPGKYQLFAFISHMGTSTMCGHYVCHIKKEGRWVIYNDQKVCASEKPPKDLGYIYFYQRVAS
Summary of the method: as §1

[6] = molecular target: USP54 (UniProt Q70EL1)
USP54, sequence (Q70EL1 whole entry): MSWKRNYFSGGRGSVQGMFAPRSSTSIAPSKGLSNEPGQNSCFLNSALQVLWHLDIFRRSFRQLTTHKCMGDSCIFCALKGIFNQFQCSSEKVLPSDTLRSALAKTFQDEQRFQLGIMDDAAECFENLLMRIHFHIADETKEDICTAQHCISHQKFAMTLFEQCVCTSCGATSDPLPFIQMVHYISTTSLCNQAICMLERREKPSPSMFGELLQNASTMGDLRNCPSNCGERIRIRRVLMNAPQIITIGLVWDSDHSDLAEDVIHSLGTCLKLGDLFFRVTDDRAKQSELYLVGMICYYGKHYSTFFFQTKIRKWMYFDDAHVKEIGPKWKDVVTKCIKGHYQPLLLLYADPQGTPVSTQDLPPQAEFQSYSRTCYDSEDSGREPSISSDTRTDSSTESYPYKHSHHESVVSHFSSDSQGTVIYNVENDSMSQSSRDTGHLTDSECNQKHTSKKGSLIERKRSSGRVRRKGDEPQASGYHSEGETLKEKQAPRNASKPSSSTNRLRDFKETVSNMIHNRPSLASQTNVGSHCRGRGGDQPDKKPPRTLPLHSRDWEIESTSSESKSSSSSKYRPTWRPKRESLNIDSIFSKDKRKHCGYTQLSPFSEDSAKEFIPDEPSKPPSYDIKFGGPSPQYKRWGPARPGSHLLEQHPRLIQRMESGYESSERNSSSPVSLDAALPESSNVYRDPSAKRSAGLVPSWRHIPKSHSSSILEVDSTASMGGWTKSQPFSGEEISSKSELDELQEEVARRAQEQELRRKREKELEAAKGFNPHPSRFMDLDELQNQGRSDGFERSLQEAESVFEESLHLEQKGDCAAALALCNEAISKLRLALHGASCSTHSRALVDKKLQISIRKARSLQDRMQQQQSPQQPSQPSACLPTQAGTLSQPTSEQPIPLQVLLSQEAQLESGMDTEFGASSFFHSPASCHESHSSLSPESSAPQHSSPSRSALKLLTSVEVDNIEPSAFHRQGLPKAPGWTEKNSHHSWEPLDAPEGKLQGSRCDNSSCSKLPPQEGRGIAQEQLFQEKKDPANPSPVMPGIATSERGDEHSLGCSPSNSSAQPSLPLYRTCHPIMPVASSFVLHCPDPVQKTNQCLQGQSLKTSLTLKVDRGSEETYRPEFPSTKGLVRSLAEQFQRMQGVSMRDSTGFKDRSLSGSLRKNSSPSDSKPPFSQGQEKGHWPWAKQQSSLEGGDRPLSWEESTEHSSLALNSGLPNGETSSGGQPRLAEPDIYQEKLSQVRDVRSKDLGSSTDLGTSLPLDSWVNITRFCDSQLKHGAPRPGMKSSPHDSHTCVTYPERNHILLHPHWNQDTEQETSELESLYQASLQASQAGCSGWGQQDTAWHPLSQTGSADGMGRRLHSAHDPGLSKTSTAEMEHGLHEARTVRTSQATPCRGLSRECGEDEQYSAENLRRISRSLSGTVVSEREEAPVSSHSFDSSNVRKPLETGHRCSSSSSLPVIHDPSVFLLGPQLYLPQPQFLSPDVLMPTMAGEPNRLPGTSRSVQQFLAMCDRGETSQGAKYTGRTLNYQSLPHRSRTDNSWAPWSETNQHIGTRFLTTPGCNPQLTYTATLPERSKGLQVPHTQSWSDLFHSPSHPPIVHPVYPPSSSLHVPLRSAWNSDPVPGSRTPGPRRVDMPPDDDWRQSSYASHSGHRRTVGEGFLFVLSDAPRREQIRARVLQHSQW
Summary of the method: as §1

[7] = molecular target: USP7 (UniProt Q93009)
Summary of the method: as §1

[8] = molecular target: T5, USP8 (UniProt P40818)
T5 sequence (whole entry): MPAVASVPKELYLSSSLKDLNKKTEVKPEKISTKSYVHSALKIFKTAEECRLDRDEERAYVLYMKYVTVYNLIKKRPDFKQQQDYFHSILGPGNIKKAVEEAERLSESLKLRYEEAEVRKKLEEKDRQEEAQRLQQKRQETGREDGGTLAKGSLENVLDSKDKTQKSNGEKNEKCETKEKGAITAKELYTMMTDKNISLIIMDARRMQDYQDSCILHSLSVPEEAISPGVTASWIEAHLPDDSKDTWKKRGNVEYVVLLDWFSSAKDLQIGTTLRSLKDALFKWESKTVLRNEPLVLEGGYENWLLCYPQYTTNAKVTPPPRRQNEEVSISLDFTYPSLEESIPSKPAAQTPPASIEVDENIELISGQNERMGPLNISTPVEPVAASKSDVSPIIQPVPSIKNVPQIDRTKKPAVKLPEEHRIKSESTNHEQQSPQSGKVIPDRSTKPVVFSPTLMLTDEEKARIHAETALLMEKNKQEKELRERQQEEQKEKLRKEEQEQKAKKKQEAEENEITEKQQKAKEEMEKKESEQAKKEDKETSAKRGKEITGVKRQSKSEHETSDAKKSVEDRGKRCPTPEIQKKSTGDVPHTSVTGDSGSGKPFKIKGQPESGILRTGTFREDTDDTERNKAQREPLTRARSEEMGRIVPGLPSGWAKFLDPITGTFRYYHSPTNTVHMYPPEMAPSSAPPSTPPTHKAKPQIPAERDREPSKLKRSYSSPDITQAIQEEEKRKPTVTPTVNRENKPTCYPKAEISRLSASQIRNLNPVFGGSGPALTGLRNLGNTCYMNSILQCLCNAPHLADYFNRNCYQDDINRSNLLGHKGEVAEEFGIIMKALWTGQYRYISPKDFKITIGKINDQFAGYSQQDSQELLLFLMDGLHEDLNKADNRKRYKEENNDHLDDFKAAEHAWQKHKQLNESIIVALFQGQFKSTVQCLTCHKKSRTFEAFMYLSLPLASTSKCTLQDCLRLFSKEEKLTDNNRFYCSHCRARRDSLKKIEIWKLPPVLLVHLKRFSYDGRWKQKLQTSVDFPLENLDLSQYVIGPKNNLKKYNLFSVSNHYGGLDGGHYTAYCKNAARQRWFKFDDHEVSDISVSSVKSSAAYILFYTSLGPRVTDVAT
Summary of the method: as §1

[9] = molecular target: USP9X (UniProt Q93008)
USP9X, sequence (Q93008 whole entry): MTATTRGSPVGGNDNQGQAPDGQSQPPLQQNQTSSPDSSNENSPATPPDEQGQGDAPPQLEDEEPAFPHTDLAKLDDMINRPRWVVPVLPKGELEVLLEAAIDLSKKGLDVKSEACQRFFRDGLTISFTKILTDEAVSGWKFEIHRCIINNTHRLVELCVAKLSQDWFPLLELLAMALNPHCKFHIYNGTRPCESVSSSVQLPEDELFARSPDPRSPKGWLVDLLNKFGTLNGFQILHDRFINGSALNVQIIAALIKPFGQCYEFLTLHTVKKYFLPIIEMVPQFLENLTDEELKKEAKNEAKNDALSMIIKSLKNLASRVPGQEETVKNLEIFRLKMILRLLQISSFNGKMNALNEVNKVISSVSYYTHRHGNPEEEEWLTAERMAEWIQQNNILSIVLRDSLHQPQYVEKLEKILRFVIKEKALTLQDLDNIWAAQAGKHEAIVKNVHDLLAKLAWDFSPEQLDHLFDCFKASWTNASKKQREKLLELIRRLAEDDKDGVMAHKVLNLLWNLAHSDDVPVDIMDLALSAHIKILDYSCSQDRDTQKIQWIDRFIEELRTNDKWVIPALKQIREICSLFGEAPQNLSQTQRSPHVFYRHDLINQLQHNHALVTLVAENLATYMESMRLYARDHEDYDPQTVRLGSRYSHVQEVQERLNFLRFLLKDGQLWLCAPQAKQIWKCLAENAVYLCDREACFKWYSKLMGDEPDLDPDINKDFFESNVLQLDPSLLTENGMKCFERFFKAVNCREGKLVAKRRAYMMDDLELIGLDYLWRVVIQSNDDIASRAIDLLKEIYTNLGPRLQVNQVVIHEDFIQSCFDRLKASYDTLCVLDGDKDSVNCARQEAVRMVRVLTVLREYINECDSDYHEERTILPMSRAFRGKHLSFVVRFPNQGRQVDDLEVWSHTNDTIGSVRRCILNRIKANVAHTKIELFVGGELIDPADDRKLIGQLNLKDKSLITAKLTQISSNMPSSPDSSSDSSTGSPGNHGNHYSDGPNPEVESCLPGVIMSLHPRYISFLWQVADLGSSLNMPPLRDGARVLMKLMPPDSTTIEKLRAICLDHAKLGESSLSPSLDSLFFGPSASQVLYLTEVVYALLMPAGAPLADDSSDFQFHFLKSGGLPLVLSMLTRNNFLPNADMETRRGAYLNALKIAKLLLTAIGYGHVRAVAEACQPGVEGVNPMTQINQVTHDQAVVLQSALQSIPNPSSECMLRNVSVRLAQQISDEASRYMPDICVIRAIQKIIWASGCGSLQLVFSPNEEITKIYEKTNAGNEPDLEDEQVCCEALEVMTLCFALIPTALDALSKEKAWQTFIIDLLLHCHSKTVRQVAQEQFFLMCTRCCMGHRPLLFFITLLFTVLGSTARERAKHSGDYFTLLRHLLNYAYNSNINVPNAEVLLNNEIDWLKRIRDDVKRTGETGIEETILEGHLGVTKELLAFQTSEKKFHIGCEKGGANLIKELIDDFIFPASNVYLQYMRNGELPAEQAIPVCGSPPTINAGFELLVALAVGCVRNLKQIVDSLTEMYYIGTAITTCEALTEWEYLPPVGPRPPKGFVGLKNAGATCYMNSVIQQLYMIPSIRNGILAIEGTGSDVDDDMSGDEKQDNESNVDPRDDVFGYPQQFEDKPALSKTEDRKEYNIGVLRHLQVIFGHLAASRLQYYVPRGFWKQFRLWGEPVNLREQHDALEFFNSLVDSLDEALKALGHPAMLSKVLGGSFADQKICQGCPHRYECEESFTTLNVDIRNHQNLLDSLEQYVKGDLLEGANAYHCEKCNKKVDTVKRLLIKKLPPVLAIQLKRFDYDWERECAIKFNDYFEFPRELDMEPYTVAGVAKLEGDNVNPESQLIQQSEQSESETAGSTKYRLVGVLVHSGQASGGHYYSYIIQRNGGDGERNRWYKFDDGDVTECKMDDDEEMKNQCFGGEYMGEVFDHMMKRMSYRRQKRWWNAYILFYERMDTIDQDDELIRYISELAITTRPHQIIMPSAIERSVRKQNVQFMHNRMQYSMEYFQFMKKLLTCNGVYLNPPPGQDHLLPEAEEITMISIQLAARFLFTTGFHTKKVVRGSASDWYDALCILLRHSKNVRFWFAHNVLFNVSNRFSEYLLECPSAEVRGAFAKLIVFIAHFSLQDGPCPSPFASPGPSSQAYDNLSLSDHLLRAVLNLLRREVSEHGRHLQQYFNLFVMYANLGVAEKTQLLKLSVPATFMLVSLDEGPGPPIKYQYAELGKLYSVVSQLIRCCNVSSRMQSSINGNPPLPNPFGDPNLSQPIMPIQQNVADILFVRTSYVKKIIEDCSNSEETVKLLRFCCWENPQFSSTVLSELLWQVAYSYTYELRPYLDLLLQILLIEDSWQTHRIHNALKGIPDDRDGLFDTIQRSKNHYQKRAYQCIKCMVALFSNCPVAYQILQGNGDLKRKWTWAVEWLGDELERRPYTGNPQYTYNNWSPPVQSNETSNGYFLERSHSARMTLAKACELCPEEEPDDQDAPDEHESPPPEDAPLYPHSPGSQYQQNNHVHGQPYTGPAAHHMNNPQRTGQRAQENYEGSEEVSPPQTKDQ
Summary of the method: as §1

[10] = molecular target: UniProt O00487
UniProt O00487, sequence (O00487 whole entry): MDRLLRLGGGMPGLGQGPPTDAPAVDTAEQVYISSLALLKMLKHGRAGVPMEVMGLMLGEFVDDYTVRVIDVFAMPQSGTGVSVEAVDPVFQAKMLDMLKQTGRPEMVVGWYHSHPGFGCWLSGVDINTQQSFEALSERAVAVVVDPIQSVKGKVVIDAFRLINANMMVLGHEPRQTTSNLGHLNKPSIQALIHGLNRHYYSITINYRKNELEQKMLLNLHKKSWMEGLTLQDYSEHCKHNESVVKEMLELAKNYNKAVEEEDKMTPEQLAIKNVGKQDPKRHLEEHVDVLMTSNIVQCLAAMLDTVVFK
Summary of the method: as §1

Measured: log2 ratio of Biotin-Ahx-Ub-VS probe labelling

CN1C(=O)c2ccc(NC(=O)CCl)cc2C1=O
inactive: [1] 0.714 | [2] -0.152 | [3] -0.217 | [4] -0.208 | [5] -0.508 | [6] 0.112 | [7] -0.743 | [8] -0.236 | [9] -0.202 | [10] 0.0214
